Laboratory results reported in the supplement of paper PMC10037445.
Where “and” joins values, the source holds several entries; their conditions need not be identical. Equal entries are not always repeated. In all, about 2,900 compounds were measured (“NF-kB SEAP reporter activity, fold change vs agonist alone”: median about 0.99, highest 2% from about 2.6 on). The sample as a whole holds a higher share of the highest values than the screen did.

Legend:
RAW-Dual [1] = experiment: NF-kB SEAP reporter activity, fold change vs agonist alone; cytotoxicity flag (confluency mask): not cytotoxic; higher = enhanced NF-kB activity
How it was run: (§1)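 RAW-Dual macrophages were seeded in DMEM at 50,000 cells/well in 384-well plates, given 50 nL of library stock by pin tool, and given a PRR agonist 1 h later. Plates were held at 37 °C, 5% CO2 for 20 hours, after which supernatant was read for IRF by QuantiLuc luminescence and for NF-κB by QuantiBlue absorbance at 620 nm. Reporter activity is expressed as fold change over wells that received agonist alone. A well was called cytotoxic when IncuCyte confluency fell below 70% of agonist controls in both mask sets.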

RAW-Dual [2] = experiment: NF-kB SEAP reporter activity, fold change vs agonist alone; higher = enhanced NF-kB activity; settings: library stock concentration (final ~1000-fold dilution): 10 mM
How it was run: as §1

RAW-Dual [3] = experiment: NF-kB SEAP reporter activity, fold change vs agonist alone; cytotoxicity flag (confluency mask): cytotoxic (confluency <70% of control); higher = enhanced NF-kB activity
How it was run: as §1

[4] = agonist: ODN 1826 (TLR9) 0.5 ug/mL
[5] = agonist: Pam2CSK4 (TLR2/6) 0.1 ug/mL
[6] = agonist: Pam3CSK4 (TLR2/1) 0.1 ug/mL
[7] = cytotoxicity flag (confluency mask): not cytotoxic, agonist: Imiquimod (TLR7) […]
[8] = cytotoxicity flag (confluency mask): not cytotoxic, agonist: MPLA (TLR4) […]

Cc1nc(-c2nc(-c3ccc(OC(F)(F)F)cc3)no2)nn1Cc1cccc(N2CCC(S(C)(=O)=O)CC2)c1 (library stock concentration (final ~1000-fold dilution): 10 mM)
NF-kB SEAP reporter activity (RAW-Dual [1]; agonist: LPS (TLR4) 0.1 ug/mL): 2
NF-kB SEAP reporter activity (RAW-Dual [1]; [4]): 0.837
NF-kB SEAP reporter activity (RAW-Dual [1]; [5]): 0.462
NF-kB SEAP reporter activity (RAW-Dual [1]; [6]): 0.849

Cc1nc(-c2nc(-c3ccc(OC(F)(F)F)cc3)no2)nn1Cc1cccc(N2CCC(S(C)(=O)=O)CC2)c1
NF-kB SEAP reporter activity (RAW-Dual [2]; [7]): 0.853
NF-kB SEAP reporter activity (RAW-Dual [2]; [8]): 1.28

CC1=NN(c2ccc(C)c(C)c2)C(=O)/C1=N\Nc1cccc(-c2cccc(C(=O)O)c2)c1O.NCCO.NCCO
NF-kB SEAP reporter activity (RAW-Dual [2]; [7]): 1.57
NF-kB SEAP reporter activity (RAW-Dual [2]; [8]): 1.64

CC1=NN(c2ccc(C)c(C)c2)C(=O)/C1=N\Nc1cccc(-c2cccc(C(=O)O)c2)c1O.NCCO.NCCO (library stock concentration (final ~1000-fold dilution): 10 mM)
NF-kB SEAP reporter activity (RAW-Dual [1]; agonist: LPS (TLR4) 0.1 ug/mL): 2.92
NF-kB SEAP reporter activity (RAW-Dual [1]; [4]): 1.31
NF-kB SEAP reporter activity (RAW-Dual [1]; [5]): 1.58
NF-kB SEAP reporter activity (RAW-Dual [1]; [6]): 1.34

O.O=c1c(O)c(-c2ccc(O)cc2O)oc2cc(O)cc(O)c12 (library stock concentration (final ~1000-fold dilution): 10 mM)
NF-kB SEAP reporter activity (RAW-Dual [1]; agonist: LPS (TLR4) 0.1 ug/mL): 1.52
NF-kB SEAP reporter activity (RAW-Dual [1]; [4]): 1.13
NF-kB SEAP reporter activity (RAW-Dual [1]; [5]): 1.15
NF-kB SEAP reporter activity (RAW-Dual [1]; [6]): 1.18

COCCCOc1cc(CC(CC(N)C(O)CC(C(=O)NCC(C)(C)C(N)=O)C(C)C)C(C)C)ccc1OC (configuration not stated) (library stock concentration (final ~1000-fold dilution): 10 mM)
NF-kB SEAP reporter activity (RAW-Dual [1]; agonist: LPS (TLR4) 0.1 ug/mL): 1.36 and 1.31
NF-kB SEAP reporter activity (RAW-Dual [1]; [4]): 1.57 and 0.983
NF-kB SEAP reporter activity (RAW-Dual [1]; [5]): 1.09 and 0.934
NF-kB SEAP reporter activity (RAW-Dual [1]; [6]): 1.04 and 1.06

O.O=c1c(O)c(-c2ccc(O)cc2O)oc2cc(O)cc(O)c12
NF-kB SEAP reporter activity (RAW-Dual [2]; [7]): 0.957
NF-kB SEAP reporter activity (RAW-Dual [2]; [8]): 1.05

Cc1ncc(Cl)cc1NCc1ccc(C(=O)NC(CC2CCCC2)C(=O)NC2CC2)s1 (configuration not stated)
NF-kB SEAP reporter activity (RAW-Dual [2]; [7]): 0.865
NF-kB SEAP reporter activity (RAW-Dual [2]; [8]): 0.987

Cc1ncc(Cl)cc1NCc1ccc(C(=O)NC(CC2CCCC2)C(=O)NC2CC2)s1 (configuration not stated) (library stock concentration (final ~1000-fold dilution): 10 mM)
NF-kB SEAP reporter activity (RAW-Dual [1]; agonist: LPS (TLR4) 0.1 ug/mL): 0.894
NF-kB SEAP reporter activity (RAW-Dual [1]; [4]): 0.742
NF-kB SEAP reporter activity (RAW-Dual [1]; [5]): 0.85
NF-kB SEAP reporter activity (RAW-Dual [1]; [6]): 0.698

Cc1cc(C)c(CN2CCc3c(Cl)cc(-c4c(C)noc4C)c(Cl)c3C2=O)c(=O)[nH]1
NF-kB SEAP reporter activity (RAW-Dual [2]; [7]): 1.24
NF-kB SEAP reporter activity (RAW-Dual [2]; [8]): 1.64

Cc1cc(C)c(CN2CCc3c(Cl)cc(-c4c(C)noc4C)c(Cl)c3C2=O)c(=O)[nH]1 (library stock concentration (final ~1000-fold dilution): 10 mM)
NF-kB SEAP reporter activity (RAW-Dual [1]; agonist: LPS (TLR4) 0.1 ug/mL): 2.16
NF-kB SEAP reporter activity (RAW-Dual [1]; [4]): 1.51
NF-kB SEAP reporter activity (RAW-Dual [1]; [5]): 0.917
NF-kB SEAP reporter activity (RAW-Dual [1]; [6]): 0.98

C=C(C)C1CCC2(C(=O)O)CCC3(C)C(CCC4C5(C)CCC(OC(=O)CC(C)(C)C(=O)O)C(C)(C)C5CCC43C)C12 (configuration not stated) (library stock concentration (final ~1000-fold dilution): 10 mM)
NF-kB SEAP reporter activity (RAW-Dual [3]; agonist: LPS (TLR4) 0.1 ug/mL): 1.79
NF-kB SEAP reporter activity (RAW-Dual [3]; [4]): 0.735
NF-kB SEAP reporter activity (RAW-Dual [3]; [5]): 0.295
NF-kB SEAP reporter activity (RAW-Dual [3]; [6]): 0.532

C=C(C)C1CCC2(C(=O)O)CCC3(C)C(CCC4C5(C)CCC(OC(=O)CC(C)(C)C(=O)O)C(C)(C)C5CCC43C)C12 (configuration not stated)
NF-kB SEAP reporter activity (RAW-Dual [2]; cytotoxicity flag (confluency mask): cytotoxic (confluency <70% of control), agonist: Imiquimod (TLR7) […]): 0.823
NF-kB SEAP reporter activity (RAW-Dual [2]; cytotoxicity flag (confluency mask): cytotoxic (confluency <70% of control), agonist: MPLA (TLR4) […]): 1.07

CCN(CC)Cc1ccc(C(=O)N(CCc2ccccc2OC)C2CCNC2)cc1 (configuration not stated)
NF-kB SEAP reporter activity (RAW-Dual [2]; [7]): 0.518
NF-kB SEAP reporter activity (RAW-Dual [2]; [8]): 1.28

CCN(CC)Cc1ccc(C(=O)N(CCc2ccccc2OC)C2CCNC2)cc1 (configuration not stated) (library stock concentration (final ~1000-fold dilution): 10 mM)
NF-kB SEAP reporter activity (RAW-Dual [1]; agonist: LPS (TLR4) 0.1 ug/mL): 0.9
NF-kB SEAP reporter activity (RAW-Dual [1]; [4]): 0.312
NF-kB SEAP reporter activity (RAW-Dual [1]; [5]): 0.883
NF-kB SEAP reporter activity (RAW-Dual [1]; [6]): 0.613

C=C1CCC2C(C)(COC(=O)CCC(=O)O)C(OC(=O)CCC(=O)O)CCC2(C)C1/C=C/C1=CCOC1=O (configuration not stated)
NF-kB SEAP reporter activity (RAW-Dual [2]; [7]): 0.926
NF-kB SEAP reporter activity (RAW-Dual [2]; [8]): 0.985

C=C1CCC2C(C)(COC(=O)CCC(=O)O)C(OC(=O)CCC(=O)O)CCC2(C)C1/C=C/C1=CCOC1=O (configuration not stated) (library stock concentration (final ~1000-fold dilution): 10 mM)
NF-kB SEAP reporter activity (RAW-Dual [1]; agonist: LPS (TLR4) 0.1 ug/mL): 0.94
NF-kB SEAP reporter activity (RAW-Dual [1]; [4]): 0.908
NF-kB SEAP reporter activity (RAW-Dual [1]; [5]): 0.924
NF-kB SEAP reporter activity (RAW-Dual [1]; [6]): 1.06

Nc1ccc2ncnc(NCCc3ccc(Oc4ccccc4)cc3)c2c1 (library stock concentration (final ~1000-fold dilution): 10 mM)
NF-kB SEAP reporter activity (RAW-Dual [1]; agonist: LPS (TLR4) 0.1 ug/mL): 1.57 and 1.15
NF-kB SEAP reporter activity (RAW-Dual [1]; [5]): 0.752 and 0.456
NF-kB SEAP reporter activity (RAW-Dual [1]; [6]): 1.02 and 0.73

N#Cc1ccc2ncnc(NCCc3ccccc3)c2c1
NF-kB SEAP reporter activity (RAW-Dual [2]; [7]): 0.984
NF-kB SEAP reporter activity (RAW-Dual [2]; [8]): 1.59
